Assay results: PubChem BioAssay (NCI)
This is part of a sample that, as a whole, favours compounds with a hit. Of some 79,000 tested, about 15% had one in any assay. Values without a mark were called inactive. The source made the active and inactive calls. Rule as the data show it: active = growth inhibition above about 70%; inactive = the rest.

Legend:
[1] = NCI Yeast Anticancer Drug Screen. Data for the rad50 strain (AID 155);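 also: 0% = growth of vehicle-only cultures of the same strain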; conditions: S. cerevisiae rad50 strain growth inhibition, active compounds read high
In short: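 A DNA repair-deficient yeast mutant serves as the test organism; compound-induced growth inhibition is calculated against vehicle-treated cells.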

[2] = NCI Yeast Anticancer Drug Screen. Data for the mec2-1 strain (AID 157); conditions: S. cerevisiae mec2-1 strain, active compounds read high
In short: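 Using mec2-1 yeast: add compound, measure growth, express inhibition versus vehicle-treated cultures.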

[3] = NCI Yeast Anticancer Drug Screen. Data for the sgs1 mgt1 strain (AID 161);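 also: 0% = growth of cultures given vehicle only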; conditions: S. cerevisiae sgs1 mgt1 strain, active compounds read high
In short: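 Percent growth inhibition was derived by comparing compound-exposed mutant yeast with vehicle-exposed cultures. The strain carries alterations in DNA damage repair.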

[4] = NCI Yeast Anticancer Drug Screen. Data for the cln2 rad14 strain (AID 165);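 also: 0% = growth equal to vehicle treated cultures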; conditions: S. cerevisiae cln2 rad14 strain, active compounds read high
In short: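 Yeast strain cln2 rad14, bearing defects in cell cycle control and DNA repair, serves as the test system; values reflect growth inhibition compared with vehicle.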

[5] = NCI Yeast Anticancer Drug Screen. Data for the bub3 strain (AID 167); conditions: S. cerevisiae bub3 mutant strain, active compounds read high
In short: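 Inhibition values come from growth of compound-treated mutant yeast normalised to vehicle-treated controls.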

[6] = NCI Yeast Anticancer Drug Screen. Data for the mlh1 rad18 strain (AID 175); conditions: S. cerevisiae mlh1 rad18 strain growth inhibition, active compounds read high
In short: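 Steps: expose repair-defective yeast to compound; measure growth; express inhibition against vehicle-treated controls.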

[7] = at 5.0 µM (retest, dose inferred, filed as 0.5)
[8] = at 50.0 µM (retest, dose inferred, filed as 5.0)

Compound | growth inhibition [1, 7] | growth inhibition [1, 8] | growth inhibition ([1]; at 50.0 µM) | growth inhibition [2, 7] | growth inhibition [2, 8] | growth inhibition ([2]; at 50.0 µM) | growth inhibition [3, 7] | growth inhibition [3, 8] | growth inhibition ([3]; at 50.0 µM) | growth inhibition [4, 7] | growth inhibition [4, 8] | growth inhibition ([4]; at 50.0 µM) | growth inhibition [5, 7] | growth inhibition [5, 8] | growth inhibition ([5]; at 50.0 µM) | growth inhibition [6, 7] | growth inhibition [6, 8] | growth inhibition ([6]; at 50.0 µM)
c1ccc2c(c1)[O][Sn][O]2 | 0% | 6% | 98.8% (active) | 1% | 3% | 99.2% (active) | -1% | 1% | 39.8% | 0% | -1% | 98.8% (active) | -1% | 2% | 99.4% (active) | 1% | 3% | 99% (active)
CC(C)[CH2][Sn](=[O])[c]1ccccc1 | 8% | 18% | 99.3% (active) | 5% | 11% | 99.6% (active) | 5% | 14% | 99.5% (active) | 2% | 10% | 94.8% (active) | 8% | 10% | 99.5% (active) | 5% | 22% | 99.2% (active)
O=C([CH-]C(=O)c1ccccc1)c1ccccc1.O=C([CH-]C(=O)c1ccccc1)c1ccccc1.O=C([CH-]C(=O)c1ccccc1)c1ccccc1.[OH3+].[Y+3] | 46% | 99% (active) | 91.6% (active) | 42% | 100% (active) | 93.5% (active) | 53% | 100% (active) | 94.1% (active) | – | – | – | 63% | 84% (active) | 92.5% (active) | 56% | 100% (active) | 91.5% (active)
O=C([CH-]C(=O)c1ccccc1)c1ccccc1.O=C([CH-]C(=O)c1ccccc1)c1ccccc1.O=C([CH-]C(=O)c1ccccc1)c1ccccc1.[Nd+3].[OH3+] | 49% | 99% (active) | 91.8% (active) | 43% | 100% (active) | 93.8% (active) | 55% | 100% (active) | 93.8% (active) | – | – | – | 61% | 99% (active) | 92.5% (active) | 60% | 100% (active) | 91.2% (active)
COc1cc(C2c3cc4c(cc3OC(N3CCOCC3)C2C)OCO4)cc(OC)c1OC (centres undefined) | 18% | 22% | -12.6% | 21% | 31% | -2.55% | -17% | -10% | -1.05% | 4% | 0% | 4.2% | – | – | – | 22% | 28% | 0.7%
CC1CC[N-]C(C)C1.CN(C)C=O.[Cl][Pt][Cl] (centres undefined) | 33% | 100% (active) | 80.7% (active) | 42% | 100% (active) | 92.2% (active) | 66% | 100% (active) | 89.8% (active) | 61% | 100% (active) | 49% | – | – | – | 25% | 99% (active) | 89.8% (active)
CC(=O)[O-].O=C([CH-]C(=O)c1ccccc1)c1ccccc1.O=C([CH-]C(=O)c1ccccc1)c1ccccc1.[Dy+3] | 44% | 99% (active) | 91.5% (active) | 35% | 99% (active) | 93.2% (active) | 44% | 100% (active) | 93.4% (active) | – | – | – | 57% | 96% (active) | 92.1% (active) | 50% | 98% (active) | 91.3% (active)
O=C([CH-]C(=O)c1ccccc1)c1ccccc1.O=C([CH-]C(=O)c1ccccc1)c1ccccc1.[Nd+3].[OH-].[OH3+] | 34% | 34% | 92.2% (active) | 11% | 11% | 93.7% (active) | 38% | 38% | 94.2% (active) | – | – | – | 36% | 36% | 92.2% (active) | 30% | 30% | 89.8% (active)
CCOC(=O)[C]1([Pb]([CH3])([CH3])[CH3])N=NC(C(=O)OC)=C1C(=O)OC (centres undefined) | 6% | 32% | 68.8% | -1% | -14% | -2.15% | 2% | 22% | 29.8% | 4% | 5% | 14.2% | -2% | 32% | 15.9% | 1% | -2% | 30.7%
